# Measured values as given in PubChem BioAssay (EPA / NIEHS).
# Calls of active or inactive are those of the source. Rule for the calls: active = hit-call score of the fitted dose curve at least 0.9, where 1 is the maximum; inactive = score below 0.9.
# Key:
# Details in all cases: mRNA level, 48 h; actives raise or lower the signal
# [1] = read-out: Tumor necrosis factor receptor superfamily member 6 (Homo sapiens) (UniProt P25445); experiment: LTEA_HepaRG_FAS: Life Technologies and Expression Analysis (LTEA) Assay for Fas cell surface death receptor (FAS) using HepaRG (AID 2283447)
# How it was run: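 FAS transcript level was measured by TaqMan qRT-PCR against three housekeeping genes after 48 h chemical exposure. Cells were HepaRG, 0.5% DMSO vehicle, with a top concentration of 100 uM and half-log dilutions over eight points, in duplicate.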
# [2] = read-out: Fatty acid synthase (Homo sapiens) (UniProt P49327); experiment: LTEA_HepaRG_FASN: Life Technologies and Expression Analysis (LTEA) Assay for Fatty Acid Synthase (FASN) using HepaRG (AID 2283448)
# How it was run: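 Differentiated human HepaRG cells were exposed for 48 h in serum-free induction medium to eight half-log concentrations up to 100 uM in 0.5% DMSO, in duplicate. FASN mRNA was quantified by TaqMan qRT-PCR, normalized to ACTB/GAPDH/POLR2A, and fitted bidirectionally against DMSO.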
# [3] = read-out: Cyclin D2 (CCND2), CCND2 (gene 894); experiment: LTEA_HepaRG_CCND2: Life Technologies and Expression Analysis (LTEA) Assay for Cyclin D2 (CCND2) using HepaRG (AID 2283449)
# How it was run: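 Read-out is CCND2 mRNA level measured by qRT-PCR in human HepaRG liver cells and normalised to three housekeeping genes. Chemicals were applied for 48 h at up to 100 uM, with gain or loss fitted relative to 0.5% DMSO.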
# [4] = read-out: Cyclin Dependent Kinase Inhibitor 1A (CDKN1A), CDKN1A (gene 1026); experiment: LTEA_HepaRG_CDKN1A: Life Technologies and Expression Analysis (LTEA) Assay for Cyclin Dependent Kinase Inhibitor 1A (CDKN1A) using HepaRG (AID 2283450)
# How it was run: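 Cryopreserved HepaRG cells were plated and cultured 48 h, then switched to serum-free induction medium. Chemicals (eight half-log concentrations, top 100 uM, 0.5% DMSO) were applied for 48 h. Lysates underwent qRT-PCR for CDKN1A with housekeeping normalization.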
# [5] = read-out: Cyclin D1 (CCND1), CCND1 (gene 595); experiment: LTEA_HepaRG_CCND1: Life Technologies and Expression Analysis (LTEA) Assay for Cyclin D1 (CCND1) using HepaRG (AID 2283451);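 for AC50: TaqMan qRT-PCR transcript level normalised to ACTB GAPDH and POLR2A housekeeping genes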
# How it was run: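 Human liver HepaRG line; 48 h dosing, 8 conc. ≤100 uM, 0.5% DMSO; TaqMan qRT-PCR mRNA, 3 housekeeping genes; bidirectional curve fit vs DMSO.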
# [6] = read-out: catalase (CAT), CAT (gene 847); experiment: LTEA_HepaRG_CAT: Life Technologies and Expression Analysis (LTEA) Assay for catalase (CAT) using HepaRG (AID 2283452);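 for AC50: TaqMan qRT-PCR signal normalized to ACTB GAPDH and POLR2A housekeeping genes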
# How it was run: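 Expression of CAT was quantified by TaqMan qRT-PCR with ACTB/GAPDH/POLR2A normalization after 48 h chemical exposure of HepaRG. Eight-point half-log series, top 100 uM, in 0.5% DMSO; gain or loss fitted against vehicle.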
# [7] = read-out: flavin-containing dimethylaniline monooxygenases 3 (FMO3), FMO3 (gene 2328); experiment: LTEA_HepaRG_FMO3: Life Technologies and Expression Analysis (LTEA) Assay for flavin-containing dimethylaniline monooxygenases 3 (FMO3) using HepaRG (AID 2283453);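 for AC50: FMO3 transcript by TaqMan qRT-PCR normalized to ACTB GAPDH and POLR2A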
# How it was run: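 HepaRG, 48 h exposure, 8-pt half-log series from 100 uM, 0.5% DMSO vehicle, duplicates; FMO3 transcript by Fluidigm TaqMan qRT-PCR, housekeeping-normalized; gain/loss fit vs DMSO.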
# [8] = read-out: CFLAR gene, CFLAR (gene 8837); experiment: LTEA_HepaRG_CFLAR: Life Technologies and Expression Analysis (LTEA) Assay for CFLAR gene using HepaRG (AID 2283455)
# How it was run: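 HepaRG, 48 h exposure, 8-pt conc-response (100 uM top, half-log), 0.5% DMSO vehicle, duplicates. CFLAR expression by qRT-PCR; ACTB/GAPDH/POLR2A normalization; gain or loss fit vs DMSO baseline.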
# [9] = read-out: Forkhead box O1 (FOXO1), FOXO1 (gene 2308); experiment: LTEA_HepaRG_FOXO1: Life Technologies and Expression Analysis (LTEA) Assay for Forkhead box O1 (FOXO1) using HepaRG (AID 2283456)
# How it was run: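 Readout is FOXO1 transcript level by multiplexed qRT-PCR against three housekeeping genes, curve-fitted in both directions relative to 0.5% DMSO vehicle. Human HepaRG cultures received chemicals for 48 h, up to 100 uM in half-log steps.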
# [10] = read-out: growth arrest and DNA damage 45 (GADD45A), GADD45A (gene 1647); experiment: LTEA_HepaRG_GADD45A: Life Technologies and Expression Analysis (LTEA) Assay for growth arrest and DNA damage 45 (GADD45A) using HepaRG (AID 2283458)
# How it was run: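 Differentiated HepaRG cells were exposed in duplicate for 48 h in serum-free induction medium to 8-point half-log concentrations up to 100 uM in 0.5% DMSO. GADD45A mRNA was measured by TaqMan qRT-PCR, normalized to ACTB, GAPDH and POLR2A, with bidirectional fitting versus DMSO.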
# [11] = read-out: Forkhead box O3 (FOXO3), FOXO3 (gene 2309); experiment: LTEA_HepaRG_FOXO3: Life Technologies and Expression Analysis (LTEA) Assay for Forkhead box O3 (FOXO3) using HepaRG (AID 2283459)
# How it was run: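 HepaRG, 48 h post-dose; 8 conc., half-log from 100 uM, 0.5% DMSO, duplicates; serum-free induction medium. Readout: FOXO3 mRNA, TaqMan qRT-PCR, housekeeping-normalized. Bidirectional curve fit vs DMSO baseline.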
# [12] = read-out: ABC Transporter (ABCB1), ABCB1 (gene 5243); experiment: LTEA_HepaRG_ABCB1: Life Technologies and Expression Analysis (LTEA) Assay for ABC Transporter (ABCB1) using HepaRG (AID 2283460)
# How it was run: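 Expression of ABCB1 was quantified by qRT-PCR against three housekeeping genes after human HepaRG cultures received test chemicals for 48 hours. Concentrations spanned eight half-log steps topping at 100 uM in 0.5% DMSO; gain or loss of signal was fitted relative to vehicle.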
# [13] = read-out: growth arrest and DNA damage 45 (GADD45B), GADD45B (gene 4616); experiment: LTEA_HepaRG_GADD45B: Life Technologies and Expression Analysis (LTEA) Assay for growth arrest and DNA damage 45 (GADD45B) using HepaRG (AID 2283461)
# How it was run: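 Values are bidirectional concentration-response fits against 0.5% DMSO controls. Underlying data: qRT-PCR mRNA levels in human HepaRG liver cells treated 48 h in serum-free induction medium, eight concentrations topping at 100 uM.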
# [14] = read-out: ABC Transporter (ABCC3), ABCC3 (gene 8714); experiment: LTEA_HepaRG_ABCC3: Life Technologies and Expression Analysis (LTEA) Assay for ABC Transporter (ABCC3) using HepaRG (AID 2283462)
# How it was run: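 Differentiated HepaRG liver cells receive test chemicals at eight concentrations (max 100 uM) for 48 h. Expression of ABCC3 is quantified by qRT-PCR against ACTB, GAPDH and POLR2A, and activity is fitted in both directions against the DMSO control.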
# [15] = read-out: ABC Transporter (ABCB11), ABCB11 (gene 8647); experiment: LTEA_HepaRG_ABCB11: Life Technologies and Expression Analysis (LTEA) Assay for ABC Transporter (ABCB11) using HepaRG (AID 2283463)
# How it was run: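 ABCB11 transcript levels are read by Fluidigm TaqMan qRT-PCR after 48 h chemical treatment of human HepaRG cells. Concentrations span 100 uM downward in half-log steps with 0.5% DMSO; gain or loss is fitted against DMSO controls.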
# [16] = read-out: ABC Transporter (ABCC2), ABCC2 (gene 1244); experiment: LTEA_HepaRG_ABCC2: Life Technologies and Expression Analysis (LTEA) Assay for ABC Transporter (ABCC2) using HepaRG (AID 2283464)
# How it was run: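 Gene expression of ABCC2 was determined by qRT-PCR in HepaRG cells exposed 48 h to chemicals (highest 100 uM, half-log dilutions). Activity was fitted in both directions relative to 0.5% DMSO vehicle.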
# [17] = read-out: Cytochrome P450 (CYP1A1), CYP1A1 (gene 1543); experiment: LTEA_HepaRG_CYP1A1: Life Technologies and Expression Analysis (LTEA) Assay for Cytochrome P450 (CYP1A1) using HepaRG (AID 2283454)
# How it was run: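 Induction of CYP1A1 mRNA in a human hepatic cell line was measured 48 h after dosing, with 1 mM phenobarbital as induction positive control and 0.5% DMSO vehicle as baseline for bidirectional curve fitting.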
# Chain of Fatty acid synthase (Homo sapiens) (P49327 whole entry, looked up): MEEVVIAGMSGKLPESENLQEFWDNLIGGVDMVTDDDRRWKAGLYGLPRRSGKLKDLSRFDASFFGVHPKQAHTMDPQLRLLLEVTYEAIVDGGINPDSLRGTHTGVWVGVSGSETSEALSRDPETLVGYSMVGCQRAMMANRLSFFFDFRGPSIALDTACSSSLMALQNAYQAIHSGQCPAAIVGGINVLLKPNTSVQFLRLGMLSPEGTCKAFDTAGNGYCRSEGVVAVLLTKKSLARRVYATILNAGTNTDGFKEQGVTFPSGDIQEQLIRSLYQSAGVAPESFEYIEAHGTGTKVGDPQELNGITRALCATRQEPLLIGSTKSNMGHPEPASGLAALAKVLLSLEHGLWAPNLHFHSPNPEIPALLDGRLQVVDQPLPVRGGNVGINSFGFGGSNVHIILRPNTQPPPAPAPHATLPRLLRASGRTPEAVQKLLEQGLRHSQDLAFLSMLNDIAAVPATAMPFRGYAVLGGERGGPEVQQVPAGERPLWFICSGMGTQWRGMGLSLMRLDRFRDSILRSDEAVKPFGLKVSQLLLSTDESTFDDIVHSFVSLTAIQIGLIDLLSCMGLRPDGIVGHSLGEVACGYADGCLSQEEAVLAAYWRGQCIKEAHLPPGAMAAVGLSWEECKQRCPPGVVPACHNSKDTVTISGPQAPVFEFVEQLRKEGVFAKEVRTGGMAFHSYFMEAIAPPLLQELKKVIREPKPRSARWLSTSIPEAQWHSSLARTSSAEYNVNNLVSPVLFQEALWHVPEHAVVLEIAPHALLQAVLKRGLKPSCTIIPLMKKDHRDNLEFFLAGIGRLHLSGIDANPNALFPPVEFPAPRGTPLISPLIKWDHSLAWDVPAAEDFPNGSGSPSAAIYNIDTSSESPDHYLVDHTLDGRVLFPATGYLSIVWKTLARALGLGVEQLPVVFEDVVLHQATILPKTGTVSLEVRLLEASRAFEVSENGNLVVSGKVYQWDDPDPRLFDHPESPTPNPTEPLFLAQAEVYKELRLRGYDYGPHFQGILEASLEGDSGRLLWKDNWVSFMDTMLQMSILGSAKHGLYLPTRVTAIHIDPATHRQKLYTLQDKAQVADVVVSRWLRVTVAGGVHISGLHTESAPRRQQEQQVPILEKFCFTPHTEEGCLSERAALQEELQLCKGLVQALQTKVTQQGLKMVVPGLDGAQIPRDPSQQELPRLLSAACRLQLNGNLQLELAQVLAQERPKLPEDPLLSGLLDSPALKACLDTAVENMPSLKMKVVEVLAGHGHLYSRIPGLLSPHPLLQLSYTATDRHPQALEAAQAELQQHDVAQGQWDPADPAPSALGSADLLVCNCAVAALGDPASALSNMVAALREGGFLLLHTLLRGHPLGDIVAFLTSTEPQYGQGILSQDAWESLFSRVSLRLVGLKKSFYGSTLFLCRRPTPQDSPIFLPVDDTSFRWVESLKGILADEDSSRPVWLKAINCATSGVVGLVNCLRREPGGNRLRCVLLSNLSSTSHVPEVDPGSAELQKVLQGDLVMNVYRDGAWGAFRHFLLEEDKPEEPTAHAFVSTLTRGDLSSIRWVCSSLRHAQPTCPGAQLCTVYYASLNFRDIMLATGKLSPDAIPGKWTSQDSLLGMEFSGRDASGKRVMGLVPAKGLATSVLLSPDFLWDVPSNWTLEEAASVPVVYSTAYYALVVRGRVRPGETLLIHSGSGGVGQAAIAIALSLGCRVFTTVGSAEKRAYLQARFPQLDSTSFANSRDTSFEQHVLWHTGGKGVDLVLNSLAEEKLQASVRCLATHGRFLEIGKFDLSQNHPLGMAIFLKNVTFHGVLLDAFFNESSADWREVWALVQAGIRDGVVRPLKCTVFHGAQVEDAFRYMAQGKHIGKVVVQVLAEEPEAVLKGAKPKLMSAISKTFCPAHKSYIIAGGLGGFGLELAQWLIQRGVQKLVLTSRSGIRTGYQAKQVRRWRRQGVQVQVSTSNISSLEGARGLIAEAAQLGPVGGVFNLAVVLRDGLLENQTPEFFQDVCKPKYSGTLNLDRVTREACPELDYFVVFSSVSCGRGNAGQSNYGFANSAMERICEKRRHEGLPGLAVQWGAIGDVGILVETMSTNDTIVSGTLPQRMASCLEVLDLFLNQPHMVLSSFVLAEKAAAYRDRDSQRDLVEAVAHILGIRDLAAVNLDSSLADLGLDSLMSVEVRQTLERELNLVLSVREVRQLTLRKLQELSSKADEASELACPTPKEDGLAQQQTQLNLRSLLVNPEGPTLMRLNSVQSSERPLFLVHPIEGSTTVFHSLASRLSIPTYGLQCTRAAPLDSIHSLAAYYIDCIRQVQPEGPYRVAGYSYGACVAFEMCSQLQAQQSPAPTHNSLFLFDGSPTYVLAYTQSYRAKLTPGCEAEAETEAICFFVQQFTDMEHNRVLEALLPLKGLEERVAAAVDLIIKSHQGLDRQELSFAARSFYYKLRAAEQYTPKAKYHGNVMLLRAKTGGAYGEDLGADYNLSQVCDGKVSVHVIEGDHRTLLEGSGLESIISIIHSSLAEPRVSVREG
smiles,measurement,setting,value
O=C(O)[C@H](O)[C@@H](O)C(=O)O,outcome,[1],inactive
same,outcome,[2],inactive
same,outcome,[3],inactive
same,outcome,[4],inactive
same,outcome,[5],inactive
same,outcome,[6],inactive
same,outcome,[7],inactive
same,outcome,[8],inactive
same,outcome,[9],inactive
same,outcome,[10],inactive
same,outcome,[11],inactive
same,outcome,[12],inactive
same,outcome,[13],inactive
same,outcome,[14],inactive
same,outcome,[15],inactive
same,outcome,[16],inactive
CCOC(N)=O,outcome,[1],inactive
same,outcome,[2],inactive
same,outcome,[3],inactive
same,outcome,[4],inactive
same,outcome,[5],inactive
same,outcome,[6],inactive
same,outcome,[7],inactive
same,AC50,[17],50 µM (active)
same,outcome,[8],inactive
same,outcome,[9],inactive
same,outcome,[10],inactive
same,outcome,[11],inactive
same,outcome,[12],inactive
same,outcome,[13],inactive
same,outcome,[14],inactive
same,outcome,[15],inactive
same,outcome,[16],inactive
CCCCCOC(C)=O,outcome,[1],inactive
same,outcome,[2],inactive
same,outcome,[3],inactive
same,outcome,[4],inactive
same,outcome,[5],inactive
same,outcome,[6],inactive
same,outcome,[7],inactive
same,outcome,[17],inactive
same,outcome,[8],inactive
same,outcome,[9],inactive
same,outcome,[10],inactive
same,outcome,[11],inactive
same,outcome,[12],inactive
same,outcome,[13],inactive
same,outcome,[14],inactive
same,outcome,[15],inactive
same,outcome,[16],inactive
O=S(=O)(O)c1ccc(N=Nc2c(O)ccc3cc(S(=O)(=O)O)ccc23)cc1,outcome,[1],inactive
same,outcome,[2],inactive
same,outcome,[3],inactive
same,outcome,[4],inactive
same,outcome,[5],inactive
same,outcome,[6],inactive
same,outcome,[7],inactive
same,AC50,[17],50 µM (active)
same,outcome,[8],inactive
same,outcome,[9],inactive
same,outcome,[10],inactive
same,outcome,[11],inactive
same,outcome,[12],inactive
same,outcome,[13],inactive
same,outcome,[14],inactive
same,outcome,[15],inactive
same,outcome,[16],inactive
OCCNCCO,outcome,[1],inactive
same,AC50,[2],9.92 µM (active)
same,outcome,[3],inactive
same,outcome,[4],inactive
same,outcome,[5],inactive
same,AC50,[6],50 µM (active)
same,outcome,[7],inactive
same,outcome,[17],inactive
same,outcome,[8],inactive
same,outcome,[9],inactive
same,outcome,[10],inactive
same,outcome,[11],inactive
same,outcome,[12],inactive
same,outcome,[13],inactive
same,outcome,[14],inactive
same,AC50,[15],60.5 µM (active)
same,outcome,[16],inactive
COc1cc(C(C)C)c2c(c1)S(=O)(=O)N(COc1cc(=O)n3cccc(OCCN4CCCCC4)c3n1)C2=O,outcome,[1],inactive
same,AC50,[2],20.7 µM (active)
same,outcome,[4],inactive
same,AC50,[5],19.4 µM (active)
same,AC50,[6],19.4 µM (active)
same,AC50,[7],23 µM (active)
same,outcome,[17],inactive
same,AC50,[8],19.5 µM (active)
same,outcome,[9],inactive
same,outcome,[10],inactive
same,AC50,[11],19.4 µM (active)
same,AC50,[12],21.3 µM (active)
same,outcome,[13],inactive
same,AC50,[14],22.1 µM (active)
same,AC50,[15],17.5 µM (active)
same,AC50,[16],22.3 µM (active)
